Bioassay records (PubChem)
A selection: hits, their analogues and other compounds. The true share with any hit is near 7.3%.
HCMV inh = qHTS Assay for inhibitors of the human cytomegalovirus (HCMV). activity change, negative = inhibition, % at 57.5 µM. HFF cells, HCMV-luciferase reporter, 72 h; hits give low values. 410,000 compounds, 4.5% hits. AID 1259415, 2018; in the data active = activity change below about -60%; inconclusive = no clear call, values can overlap the other calls; inactive = above about -39%
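After 16 h attachment at 37C, HFF cells received test compound and HCMV-luciferase (1 PFU/cell); reporter luminescence read 72 h later, data normalized against buffer-only and known inhibitor Salinomycin.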
Vaccinia mCherry = qHTS for Stage-Specific Inhibitors of Vaccinia Orthopoxvirus: mCherry Reporter Primary qHTS | Potency, µM (titrated, usually from 36.5 µM), for the others: top-dose activity change, negative = inhibition, hits mostly inhibitors | 310,000 compounds, 0.63% hits | Vaccinia virus mCherry reporter infection, fluorescence; calls by dose curve; tested in A549 cells; also: potency is read from the fitted curve at half-maximal effect; nearly all actives have a fitted effect of over 35% in size
Vaccinia Venus = qHTS for Stage-Specific Inhibitors of Vaccinia Orthopoxvirus: Venus Reporter Primary qHTS | 330,000 compounds, 0.46% hits | Vaccinia virus Venus reporter expression, fluorescence | Potency, µM (top dose mostly 36.5 µM), without a hit: at the highest dose activity change, negative = inhibition, actives largely listed as inhibitors; calls by dose curve; tested in A549 cells; also: potency is read from the fitted curve at half-maximal effect; nearly all actives have a fitted effect of over 30% in size
FMDV antiviral = High Throughput Screening for Foot and Mouth Disease Virus Antivirals. FMDV antiviral cell-based qHTS. Potency, µM (highest dose often 57.9 µM), without a hit: at the highest dose activity change, negative = inhibition, hits mostly inhibitors. 410,000 compounds, 1.2% hits. AID 1159524, 2015; calls by dose curve; tested in HEK293T cells; also: read-out not given here; potency is read from the fitted curve at half-maximal effect; nearly all actives have a fitted effect of over 45% in size
HCV inh = qHTS Assay for Inhibitors of Hepatitis C Virus (HCV). Huh7.5.1 HCVcc-Cre infection, luciferase reporter, 44 h. Potency, µM (titrated, usually from 41.8 µM), inactives show top-dose activity change, negative = inhibition, hits mostly inhibitors. 340,000 compounds, 3.4% hits. AID 651820, 2012; active = well fitted inhibition curve with a large enough effect; inconclusive = small, poorly fitted or top-dose-only effect, or another doubt; inactive = no such curve, though single readings can be large or run the other way; also: potency is read from the fitted curve at half-maximal effect
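Whole-lifecycle infectious HCVcc-Cre system; cells 1,000/well, compound then virus (~0.5 moi) added 4 h after plating, 44 h culture. Luciferase read 15 sec following 15 min substrate incubation, room temp.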
* marks the source's active call; other numbers are inactive results; i = inactive; ? = inconclusive; . = no result shown; + = active, no number; [ ] = remark or other dose. % is scaled to controls: 0 for no effect and ±100 for the full control effect.

SMILES | HCMV inh | Vaccinia mCherry | Vaccinia Venus | FMDV antiviral | HCV inh
Cn1c(=O)c2c(nc(CN3CCN(Cc4ccccc4)CC3)n2Cc2ccc(Cl)cc2)n(C)c1=O | -103.4* | i | ? | -9.3% | ?
CCCNC1=C(C)C(=O)C2=C(C1=O)C(COC(N)=O)[C@]1(OC)C3NC3CN21 (some centres not stated) | -69.2* | ? | ? | -3.4% | ?
O=C(NCc1ccccc1)C1=C[C@H](C2CCCCC2)C[C@H](OCCCCO)O1 | 4.4 | i | -17.6% | 19.4% | -4.0%
Cn1c(-c2ccccc2)c(C(=O)CCl)c2ccccc21 | -100.6* | -27.5% | -22.0% | 10µM* | 5.62µM*
COc1ccc(OC)c(C(=O)CN2C(=O)NC(C)(c3ccccc3)C2=O)c1 (configuration not stated) | -60.7* | -26.7% | -22.6% | -12.4% | 1.5%
c1ccc(CNc2nnnn2-c2ccccc2)cc1 | -71.8* | . | . | 19.9% | -1.0%
CSc1ccc(C2c3[nH]c4ccccc4c3CCN2C(=O)CCC2CCCC2)cc1 (configuration not stated) | -77.9* | -8.6% | 7.8% | -6.1% | .
Cc1[nH]n(-c2ccccc2)c(=O)c1/C=N/Nc1nncc(-c2ccccc2)n1 | -99.2* | 3.98µM* | ? | . | 0.562µM*
O=C(Nc1nccs1)[C@@H]1CC=C[C@@H]2CCN(C3CCCCC3)C(=O)[C@@H]21 | . | -12.6% | -3.8% | . | .
Cc1cccc(C(=O)Nc2ccc(C(=O)OCc3cc(=O)n4nc(CC(C)C)sc4n3)cc2)c1 | 38.0 | -14.8% | -15.1% | 30.2% | .
COc1ccc(NS(=O)(=O)c2ccc3ccccc3c2)c2ncccc12 | -92.1* | ? | 13.7% | 26.9% | ?
CC(=O)c1ccc(NC(=O)N2CCN(c3cccc(Cl)c3)CC2)cc1 | -8.1 | . | . | -20.1% | 12.6µM*
O=C(N/N=C/c1sc(N2CCOCC2)nc1-c1ccccc1)c1ccccc1O | -19.5 | ? | ? | -2.0% | ?
Cc1cc(C)c2c(n1)nn1c(NCCCN(C)C)cc(C)nc21 | 95.3 | . | . | 2.1% | 22.4µM*
Cc1c(C(=O)Nc2ccc(F)cc2F)oc2ccc3c(c12)C(=O)CC(C)(C)O3 | ? | -17.9% | -5.2% | 0.0% | .
COc1cc(C(CC(=O)NCc2ccc(F)cc2)N2Cc3ccccc3C2=O)cc(OC)c1OC (configuration not stated) | 16.8 | -14.1% | -6.4% | 40.2% | .
CCC(CO)NC(=O)C(=O)Nc1c2c(nn1-c1ccc(F)cc1)CSC2 (configuration not stated) | -6.1 | -4.5% | -8.5% | -14.0% | .
C=CCn1cc(/C=N\NC(=O)c2cc3c(ccc4ccccc43)o2)c2ccccc21 | -22.9 | . | -14.7% | -4.0% | 10µM*
O=C(Nc1cccc(S(=O)(=O)NC2=NCCC2)c1)c1cn(-c2ccccc2)nc1-c1ccc(F)cc1 | 2.1 | . | . | 25.5% | 11.2µM*
CC(NC(=S)NC1CCCCC1)c1ccc(C(C)(C)C)cc1 (configuration not stated) | -97.2* | -18.4% | ? | 0.0% | ?
COc1ccc(NC(=O)Cn2cnc3c(oc4ccccc43)c2=O)cc1OC | 9.5 | -0.6% | -6.6% | 14.9% | .
O=C(COC(=O)c1cc(NS(=O)(=O)c2cccs2)ccc1O)Nc1ccccc1 | 2.2 | -17.0% | -10.8% | 3.5% | -15.9%
Cc1cc(C)cc(NC(=O)Nc2ccc3nc(N4CCN(C)CC4)cc(C)c3c2)c1 | -7.3 | -16.6% | -22.8% | -23.1% | .
COc1ccc(CNC(=O)c2ccc3c(c2)N(Cc2c(F)cccc2Cl)C(=O)CS3)cc1 | -31.0 | -18.5% | -14.1% | -24.8% | .
Cc1csc(C(C)N(C)C(=O)c2cnn(-c3nccc(-c4cc(C)sc4C)n3)c2C)n1 (configuration not stated) | . | -14.2% | -4.7% | 47.6% | .
SMILES | HCMV inh | Vaccinia mCherry | Vaccinia Venus | FMDV antiviral | HCV inh
O=C(CCc1nnc2n(Cc3ccc(F)cc3)c(=O)c3ccccc3n12)N1CCN(c2ccccn2)CC1 | -18.6 | . | . | ? | 14.1µM*
Cc1ccc(OCC(=O)Nc2ccc(C)c(S(=O)(=O)N3CCCCCC3)c2)c([N+](=O)[O-])n1 | 32.1 | ? | ? | ? | ?
CCN(CC)CCOC(=O)c1c(C)oc2ccc(OC)cc12 | -65.6* | 5.2% | 8.8% | . | -16.2%
COc1cc(SC)ccc1C(=O)Nc1ccc(C)cc1 | 54.3 | -15.9% | ? | 2.0% | ?
COc1ccc(-c2nc(C#N)c(N3CCCCCC3)o2)cc1OC | ? | -13.1% | -24.2% | . | 10µM*
COC(=O)c1[nH]c2ccc(C)cc2c1NC(=O)CCN1CCN(Cc2ccc3c(c2)OCO3)CC1 | -38.6 | -1.8% | -21.4% | ? | 20µM*
Nc1c(C(=O)Nc2ccccc2)nnn1Cc1ccc(F)cc1Cl | 11.6 | -15.0% | -15.9% | 25.0% | .
CN(Cc1ccccc1)C(=O)NC1CCCCC1 | -31.3 | . | . | 14.5% | -10.0%
Nc1nc(SCc2ccc(Cl)cc2Cl)nc2nc3c(cc12)CCCC3 | ? | ? | ? | -19.5% | 8.91µM*
Cc1[nH]n(-c2ccccc2)c(=O)c1C=Nc1cccc2cccnc12 | -63.0* | 12.6µM* | ? | -23.0% | 3.55µM*
CN(Cc1cccc(-c2ccncc2)c1)C(=O)Oc1ccccc1Cc1ccccc1 | . | 2.0% | -21.3% | 22.4µM* | .
Clc1cccc2c1Sc1ccccc1CC2N1CCNCC1 (configuration not stated) | ? | ? | ? | -21.7% | 10µM*
CC(=O)Nc1cccc(NC(=O)CCNC(=O)c2ccccc2)c1 | -13.8 | -10.9% | -7.9% | 4.1% | 3.16µM*
COc1cc(=O)n2c(c1C(=O)NCc1cccc(F)c1)CCN(Cc1cccnc1)CC2 | . | i | -2.7% | -3.1% | .
Cc1ccc(C2c3[nH]c4ccccc4c3CCN2C(=O)CCc2ccccc2)cc1 (configuration not stated) | -86.0* | -24.3% | -3.2% | -5.0% | .
Cc1c(Cl)cccc1NC(=O)CN1C(=O)COc2ccc(S(=O)(=O)N3CCCCCC3)cc21 | 11.9 | -24.4% | -18.1% | -6.2% | .
COc1ccc2[nH]c3c(c2c1)CCN1C(=O)N([C@@H](C)C(=O)NCCc2ccc(OC)c(OC)c2)C(=O)[C@]31C | 11.8 | -2.8% | -0.3% | ? | ?
CCOC(=O)Cn1c(=O)n(C2CCCCC2)c2nc(-c3ccc(C(C)C)cc3)nc(C(N)=O)c21 | 3.1 | -17.9% | -16.7% | -11.4% | .
CC(C)c1cn(CC[C@@H]2CC[C@@H](NC(=O)C3CCCCC3)[C@@H](CO)O2)nn1 | -24.4 | -1.7% | -7.7% | -19.6% | .
Cc1cccc(CN2C(=O)N/C(=C/c3cc(C)n(-c4ccccn4)c3C)C2=O)c1 | -38.5 | -2.8% | -26.3% | 3.7% | 1.78µM*
Cc1ccc(Cl)cc1N1CCN(C(=O)C2CCN(S(=O)(=O)c3c(C)nn(C)c3C)CC2)CC1 | -36.5 | -8.7% | -24.5% | 31.6µM* | 11.2µM*
COc1ccc(CCC(=O)Nc2cccc(S(=O)(=O)N3CCCCCC3)c2)cc1OC | -17.7 | . | . | ? | ?
Cc1ccc(S(=O)(=O)/C=C/C#N)cc1 | . | i | -10.8% | -6.6% | .
